# The campaign covered roughly 420,000 compounds. About 50,000 (12%) were called active. Not shown: some 26% with an inconclusive outcome. This excerpt belongs to a sample that is enriched for actives. A number with no mark means an inactive call. Calls follow the shape of the dose curve; as a rule, active = well fitted inhibition curve with a large enough effect; inconclusive = small, poorly fitted or top-dose-only effect; inactive = flat fitted curve, though single readings scatter.
# Experiment: qHTS for Inhibitors of human tyrosyl-DNA phosphodiesterase 1 (TDP1): qHTS in cells in presence of CPT; also: nearly all actives have a fitted effect of over 55% in size
# Details: chicken DT40 Tdp1-/-;hTDP1 cells + 20 nM CPT, ATP luminescence, 48 h; series mostly up to 46.2 µM; activity change, negative = growth inhibition: at the top concentration
# Outline: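 Chicken DT40 Tdp1-/- cells complemented with human TDP1, 400 cells/well, exposed to compounds plus 20 nM camptothecin for at least 48 h at 37 C; viability read as ATP content by CellTiter-Glo luminescence.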
# % is scaled to controls: 0 for no effect and ±100 for the full control effect; potency is read from the fitted curve at half-maximal effect.
SMILES,"activity change, negative = growth inhibition",Potency
COc1ccc(C(=O)C2CCCN(C(=O)c3cnsn3)C2)c(C)c1 (centres undefined),-24.1%,
CCN(C(=O)COC(=O)c1sccc1C)c1c(N)n(Cc2ccccc2)c(=O)[nH]c1=O,-1.38%,
Cc1ccc(S(=O)(=O)N2CCCC2C(=O)OCc2nc3sc(C)c(C)c3c(=O)[nH]2)cc1 (centres undefined),-12.6%,
O=C(c1ccccc1F)N(Cc1ccccc1)Cc1ccccc1,,8.2 µM (active)
CC(=O)Nc1ccc(C(=O)N(C2=NC(C)CS2)c2ccc(Cl)cc2)cc1 (centres undefined),2.95%,
C#CC(C)(C)NC(=O)CSc1nc2c(c(=O)n(C)c(=O)n2C)n1CCCC,-13%,
O=C(Nc1cccnc1)c1ccc(Cl)c([N+](=O)[O-])c1,10%,
COc1ccccc1NS(=O)(=O)c1ccc(C(=O)N2CCN(c3ccccc3O)CC2)cc1,,18.4 µM (active)
Nc1cccnc1Sc1ccccc1,17.3%,
COc1ccc(NC(=O)Cn2cc(C(=O)c3ccncc3)c(=O)c3cc(C)ccc32)cc1Cl,5.62%,
COc1ccc2[nH]c3c(c2c1)CCN1C(=O)C(CC(=O)NCc2cccc(C(F)(F)F)c2)C[C@H](C(=O)N2CCOCC2)[C@@]31C (some centres undefined),-25.6%,
FC(F)(F)c1ccc2nnc(-c3c(Cl)cccc3Cl)n2c1,0.574%,
COc1ccc(-c2nn(-c3ccccc3)cc2/C=C\C(=O)Nc2ccc(C(=O)O)cc2)cc1,,23.1 µM (active)
CN(Cc1c(F)cccc1Cl)C(=O)COC(=O)Cn1cnc2ccccc2c1=O,6.46%,
Cc1ccc(Cn2c(=O)n(Cc3nc(-c4ccccc4)no3)c(=O)c3cc4c(cc32)OCO4)cc1,-3.36%,
COc1ccc(C(=O)NCCc2ccc(S(N)(=O)=O)cc2)cc1OC,8.22%,
CCN(CC)c1ccc(C2C(C(N)=O)=C(C)Nc3nc(SCc4ccccc4)nn32)cc1 (centres undefined),-2.6%,
CCCN1CCN(CCCNC(=O)Cn2nc(CC)n3c(cc4occc43)c2=O)CC1,-3.5%,
CSc1nc(Nc2ccc(F)cc2)cc(-c2ccccc2)n1,,14.6 µM (active)
COc1cccc(CN(C)CC(=O)Nc2sc3c(c2C#N)CCC3)c1,0.869%,
O=C(Nc1ccc(N2CCOCC2)cc1)c1cccc2c(-c3ccc(F)c(F)c3)coc12,-58.3%,
O=C1c2ccccc2C(O)N1Cc1ccccc1 (centres undefined),-3.68%,
O=C(NC1CCN(Cc2ccccc2)CC1)c1c(F)cccc1F,-5.75%,
CCCSc1nsc(N)n1,-14.7%,
CCCNC(=O)C1(C)CCN1C(=O)C1(c2ccccc2)CC1 (centres undefined),0.157%,
COC(=O)CSC1=C(C#N)C(c2ccccc2OC)C(C(=O)OC)C(=O)N1 (centres undefined),11.7%,
Cc1cccc(-n2ncc(C(=O)N3CCc4ccccc4C3)c2C2CCN(C(=O)OC(C)(C)C)CC2)c1,2.4%,
COc1ccccc1C(=O)NCCC(=O)NC1=NCCS1,-4.1%,
Cc1[nH]c2ccccc2c1C(=O)C(=O)NCc1nnnn1-c1cccc(F)c1,-21.2%,
